NPSR antag: blocks cAMP signaling of the human neuropeptide S receptor; CHO-NPSR cells, cAMP TR-FRET, antagonist mode; Potency, µM (series often up to 38.3 µM), actives largely listed as inhibitors; 220,000 compounds, 1% hits; note: nearly all actives have a fitted effect of over 50% in size
PKM2 activator: PKM2 (human) enzyme activation | P14618 | purified PKM2, Kinase-Glo ATP luminescence, activation; response scale: 0% is enzyme alone, no compound | Potency, µM (series often up to 57.5 µM), hits mostly activators | 260,000 compounds, 0.34% hits; note: nearly all actives have a fitted effect of over 55% in size
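ATP formation by purified human PK-M2, quantified via coupled luciferase luminescence after 1 h at room temperature with 0.1 mM ADP and 0.5 mM PEP final.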
ClpP mod: qHTS Assay for Activators of ClpP; ATP-dependent Clp protease proteolytic subunit (Bacillus subtilis (strain 168)), P80244; 340,000 compounds, 1.9% hits; AID 651965, 2013; purified B. subtilis ClpP, FRET peptide cleavage, 20 min; Potency, µM (doses to about 57.5 µM); active = well fitted falling curve with a large enough effect; inconclusive = small, poorly fitted or top-dose-only effect; inactive = no such curve, though single readings can be large or run the other way; note: the source files actives as falling curves though it sought activators and does not explain the sign; nearly all actives have a fitted effect of over 65% in size
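Buffer: 100 mM Tris/HCl pH8, 100 mM KCl, 0.05% low protease BSA, 2.5% glycerol, 0.01% Tween-20. ClpP 10 microg/mL final; 20 min RT; delta FRET normalized to ADEP and DMSO controls.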
IL2 activator: activates IL-2 in a cell-based reporter assay; IL-2 activation reporter assay, cell-based qHTS; stimulated with anti-CD3/CD4/CD28 beads; in transgenic mouse T cells; AID 652025; activation, % (series mostly up to about 46 µM); 360,000 compounds, 0.065% hits; in the data active = activation above about 50%; inconclusive = mostly about 30% to 49%
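Using fluorescent plate cytometry, EGFP and DsRed are detected in transgenic mouse T cells stimulated 18 h at 37 degrees C with antibody-coated beads after 60 min compound pretreatment.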
A number is an active result; – = inactive; ? = inconclusive; · = no result shown; [ ] = another dose, or the depositor's remark. Shown are actives, neighbours in structure and some others; about 2% of the full set was active somewhere. Unless noted, calls come from the whole dose curve; as a rule, active = well fitted curve in the direction sought with a large enough effect; inconclusive = small, poorly fitted or top-dose-only effect, or another doubt; inactive = no such curve, though single readings can be large; an effect the other way counts as inactive or inconclusive.

SMILES | NPSR antag | PKM2 activator | ClpP mod | IL2 activator
CC1(C)CC(=O)C=C(Nc2ccc(OCC(F)(F)C(F)F)cc2)C1 | – | – | 17.8µM | –
CSc1nc(NCc2ccccc2)c2c3c(sc2n1)CN(C)CC3 | – | – | 14.1µM | –
CCC(C)NC(=O)NC1C(NC(=O)NC(C)CC)N(C)C(=O)N1C (stereo not drawn) | – | – | – | –
Cc1cc(C)c2cc(C#N)c(N3CCCC3)nc2c1 | – | – | 25µM | –
CCc1cc2c(NCc3ccccc3)nc(C)nc2s1 | · | – | – | –
O=C(Cc1cccs1)Nc1cccc(-c2nc3cc4ccccc4cc3[nH]2)c1 | – | – | 28µM | –
Cc1ccc(-n2c(=S)[nH]c3sc4c(c3c2=O)CCC4)cc1 | 7.94µM | – | · | –
COc1ccc(N=Cc2c(O)c3ccccc3n2C(C)=O)cc1 | – | – | – | –
Cc1cc(=O)[nH]c2c1cnn2Cc1ccccc1 | – | – | – | –
COc1cccc2cc(C(=O)N3CCCCC3C)c(=O)oc12 (stereo not drawn) | – | – | – | –
N#C/C(=C/c1ccc(N2CCCCC2)o1)c1cccc(F)c1 | 10µM | ? | – | –
Cc1cccc(S(=O)(=O)c2c(C)cc(C)[nH]c2=O)c1 | · | · | · | –
COc1ccc(C(=O)NNC(=O)c2cccc(F)c2)cc1 | – | – | · | –
COCC(=O)Nc1nc2n(n1)C(c1ccc(OC)cc1)CC(c1ccc(OC)cc1)N2 (stereo not drawn) | – | – | – | –
Nc1nnc(-c2cn(-c3ccccc3)nc2-c2ccccc2)o1 | – | – | 25µM | –
Cc1nnc(SCC2=C(C(=O)O)N3C(=O)C(NC(=O)COc4ccc(F)cc4)C3SC2)s1 (stereo not drawn) | · | · | – | –
CCOC(=O)c1c(C)nc2c(c(SC)nn2-c2ccccc2)c1N | – | – | 25µM | –
c1csc(-c2cnc3ccccc3n2)c1 | – | – | 6.3µM | –
COC(=O)[C@@H]1N2C(=O)[C@@H](NC(=O)C(C)Oc3ccccc3)[C@H]2SC1(C)C (stereo partly drawn) | · | · | – | ·
COCC(=O)Nc1nc2n(n1)C(c1ccccc1)CC(c1ccc(OC)cc1)N2 (stereo not drawn) | – | – | 25µM | –
O=S(=O)(c1ccc2c(c1)OCCO2)N1CCN(c2cccc(Cl)c2)CC1 | – | 2.8µM | – | –
CC1CCN(C(=O)CSc2nc3c(c(=O)n2C)SCC3)CC1 | · | – | 28µM | –
C=CCn1c(C)cc(C(=O)COc2ccc(C)nc2[N+](=O)[O-])c1C | – | – | 4µM | –
Cc1c(Cl)cccc1NC(=O)C1CCCN(S(C)(=O)=O)C1 (stereo not drawn) | · | – | – | –
O=C(COC(=O)c1cccc2ccccc12)Nc1ncc(C(F)(F)F)cc1Cl | – | – | 35µM | –
SMILES | NPSR antag | PKM2 activator | ClpP mod | IL2 activator
COc1cc(C2c3cc4c(cc3C3OC(=O)C2C3CO)OCO4)cc(OC)c1OC (stereo not drawn) | · | · | – | –
COCCNc1nc(NCCOC)c2sc(-c3ccccc3)cc2n1 | · | · | – | –
CCCC(=NCCc1c(C)[nH]c2ccccc12)C1=C(O)CC(c2ccccc2)CC1=O (stereo not drawn) | – | – | – | –
CCCCN1CC(C(=O)NCc2ccc(C)cc2)CC1=O (stereo not drawn) | – | – | 20µM | –
COc1cccc(Cn2cnc(-c3ccccc3OC)c2-c2ccco2)c1 | · | · | – | –
COc1ccc(-c2nc(C#N)c(N3CCc4ccccc4C3)o2)cc1OC | ? | – | ? | –
CCCNC(=S)N(Cc1ccccc1)Cc1nc2ccccc2c(=O)[nH]1 | – | – | 28.2µM | –
CC(C)c1ccc(S(=O)(=O)/N=C2/C=C(Sc3ncn[nH]3)C(=O)c3ccccc32)cc1 | 10µM | – | – | –
Cc1cc(C)cc(-n2ccnc2SCC(=O)O)c1 | – | – | 28.2µM | –
O=C(CSCc1nc2cccnc2n1C1CCCCC1)NCc1cccc(Cl)c1 | · | · | – | ·
COc1ccc(Cn2ccc3nc(C)c(C(=O)Nc4ccc(OC(F)(F)F)cc4)cc3c2=O)cc1 | · | · | 25µM | ·
CCOc1ccc2c(c1)C(C)=CC(C)(C)N2C(=O)Nc1ccccc1 | – | – | 28µM | –
CC1(C)CC(=O)C2=C(C1)c1c(ccc3ccccc13)NC2c1ccco1 (stereo not drawn) | – | – | 25.1µM | –
NS(=O)(=O)c1cccc(NS(=O)(=O)c2ccc(/C=C/C(=O)OCC(=O)c3ccccc3)cc2)c1 | – | – | · | –
O=C(Nc1ccc(Nc2ccccc2)cc1)c1cc([N+](=O)[O-])ccc1Cl | · | –[11.5 µM] | – | –
COCCNC(=O)c1ccc2c(=O)n(CCOC)c(=O)[nH]c2c1 | – | – | 25.1µM | –
CCCc1ccc2oc(C(=O)N(Cc3nccn3C)C(C)C)c(C)c2c1 | · | – | – | –
O=C(c1ccc(Cl)cc1)N1CCC(C(=O)N2CCCc3ccccc32)CC1 | · | · | 32µM | –
CCOc1cccc2sc(N(CCCN(C)C)C(=O)c3ccc(S(=O)(=O)N4CCc5ccccc5C4)cc3)nc12 | · | – | – | –
Cc1ccc(C)c(CN2C(=O)c3ccccc3S(=O)c3ccc(C(=O)N4CCN(c5ccccn5)CC4)cc32)c1 (stereo not drawn) | 7.94µM | – | · | –
CCOC(=O)c1sc(=NC(=O)c2cccs2)n(C)c1C | 3.2µM | – | – | –
CC(C)(C)NC(=O)c1nc2nc(-c3ccccc3)cc(C(F)(F)F)n2n1 | – | – | 28.2µM | –
COc1ccc2[nH]c(C(=O)O)c(CCC(=O)O)c2c1 | – | – | 20µM | –
O=C(Nc1ccc(F)cc1F)c1cc2n(n1)C(C(F)(F)F)C1CCCCC1N2 (stereo not drawn) | – | – | 28.2µM | –
O=C(Nc1ccccc1C(=O)NCc1ccccc1)c1ccccc1 | – | – | – | –
SMILES | NPSR antag | PKM2 activator | ClpP mod | IL2 activator
Cc1sc2ncn(CC(=O)N3CCC(C(N)=O)CC3)c(=O)c2c1S(=O)(=O)N1CC(C)CC(C)C1 (stereo not drawn) | · | – | · | –
CC(C(=O)N1CCCCC1)n1ncn2cccc2c1=O (stereo not drawn) | – | – | 28.2µM | –
COc1ccc(CCNC(=O)c2cc3ccccc3oc2=O)cc1 | · | – | – | –
COc1ccc(/C=C/C(=O)Nc2c(C)nn(C)c2C)cc1COc1ccc(Cl)cc1Br | – | – | – | –
CN(C(=O)c1ccccc1C(=O)OCC(=O)c1ccc(F)c(F)c1)C1CCCCC1 | · | · | – | –
Oc1ccccc1CNc1ccc(Br)cn1 | – | 32µM | 3.2µM | –
Cc1ccn2c(NC(=O)C(C)(C)Oc3ccc(Cl)cc3)c(-c3cccs3)nc2c1 | – | – | 31.6µM | –
C[C@H](NC(=O)c1ccccc1Cl)C(=O)OCCOc1ccc(Cl)cc1 | –[7.67 µM] | – | – | –
Cc1ccc(S(=O)(=O)Nc2ccnc(-c3cccnc3)n2)cc1 | – | – | · | –
Cn1c2cc(Br)sc2c2cnn(Cc3c(F)cccc3Cl)c(=O)c21 | · | · | · | –
CCCNC(=O)NS(=O)(=O)c1cnccc1Sc1ccc(Cl)c(Cl)c1 | – | – | 22.4µM | –
O=C(Cc1cccs1)NCCSc1c(-c2ccc(Cl)cc2)[nH]c2ccccc12 | 10µM | – | – | –
CCCCc1cc(=O)oc2cc(C)cc(OC(C)C(=O)O)c12 (stereo not drawn) | – | – | 15.8µM | –
